In assay [1] the test system is Wnt5a (protein binding on small-molecule microarray). The assay is described as follows: Wnt5a binders on small-molecule microarray, primary screen, biophysical, 635/667 nm fluorescence (AID 1142).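 Note: fluorescence read at 667 nm with signal to noise per printed feature.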 To be noted: 635 nm fluorescence, higher = more signal.
Assay [2] in a line: cell viability in Huh7 cells, primary screen, cytotoxicity control for HCV replication inhibitor project, CellTiter-Glo luminescence, basal, 48 h (AID 1143).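 Note: Huh7 hepatoma cells carrying a hepatitis C replication reporter with no stimulus; test concentration not given here.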 Conditions: Huh7 HCV replicon, higher = more signal, called active from +8 up or from −8 down. Background: ATP-based viability assays read luminescence as a measure of living cells.
The nature of assay [3]: P. aeruginosa biofilm formation inhibitors, primary screen, PAO1 strain, BacTiter-Glo luminescence, LB-PBS (AID 1144). Conditions: 12 h, higher = more signal.
A short description of assay [4]: CREB reporter modulators without forskolin, primary screen, cell-based, PC12, CRE-LacZ reporter, unstimulated (AID 1145). To be noted: no forskolin, luminescence, 4.5 h, higher = more signal, called active from +8 up or from −8 down.
Assay [5] in a line: CREB reporter modulators under forskolin, primary screen, cell-based, PC12, CRE-LacZ reporter, forskolin-stimulated (AID 1146).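 Note: PC12 cells with 6xCRE LacZ reporter stimulated by forskolin 10 µM; beta-galactosidase reporter signal reflecting CREB driven transcription.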 Conditions: luminescence, 4.5 h, higher = more signal, called active from +8 up or from −8 down.
Assay [6] deals with Streptavidin (Streptomyces avidinii) (UniProt P22629). The assay is described as follows: streptavidin binders on small-molecule microarray, primary screen, artefact control for SMM compound annotation, biophysical, 635/667 nm fluorescence (AID 1147).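 Note: signal reflects streptavidin binding to arrayed compounds as a control protein.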 Conditions: streptavidin binding, higher = more signal.
Streptavidin (Streptomyces avidinii), sequence (P22629 whole entry, looked up): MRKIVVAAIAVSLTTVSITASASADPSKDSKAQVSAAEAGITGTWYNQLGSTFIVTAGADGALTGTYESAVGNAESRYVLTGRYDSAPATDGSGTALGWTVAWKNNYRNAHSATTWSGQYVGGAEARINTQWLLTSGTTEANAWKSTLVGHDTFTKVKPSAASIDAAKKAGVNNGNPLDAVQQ
Assay [7] can be described thus: small-molecule binders of probe aInhba, primary screen, biochemical, small-molecule microarray, 635/667 nm fluorescence (AID 1148).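 Note: score merges 667nm spot fluorescence with signal-to-noise for antibody binding to printed compounds.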 Conditions: higher = more signal.
In assay [8] the target is Torsin-1A (Homo sapiens) (UniProt O14656). As to the kind of experiment: torsin A binders from cell lysate, primary screen, small-molecule microarray, wild-type, 635/667 nm (AID 1149). To be noted: COS7 hTOR1A-WT lysate, 635 nm fluorescence, higher = more signal.
Torsin-1A (Homo sapiens), sequence (O14656 whole entry, looked up): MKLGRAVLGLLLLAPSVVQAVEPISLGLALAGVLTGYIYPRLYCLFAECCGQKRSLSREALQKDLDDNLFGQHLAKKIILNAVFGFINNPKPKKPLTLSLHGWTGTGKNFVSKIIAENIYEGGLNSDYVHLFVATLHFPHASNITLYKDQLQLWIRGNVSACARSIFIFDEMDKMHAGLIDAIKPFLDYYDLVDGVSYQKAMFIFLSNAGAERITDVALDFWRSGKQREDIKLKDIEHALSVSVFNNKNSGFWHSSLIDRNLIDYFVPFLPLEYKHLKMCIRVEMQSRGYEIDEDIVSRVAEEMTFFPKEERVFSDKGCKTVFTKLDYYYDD
For assay [9] the target is unchanged. As to the kind of experiment: small-molecule binders of mutant TOR1A in lysate, primary screen, cell lysate, small-molecule microarray, COS7 lysate, 635/667 nm fluorescence (AID 1150).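 Note: score pools 667 nm emission and signal to noise measuring lysate protein binding.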 To be noted: COS7 hTOR1A mutant lysate, 635 nm fluorescence, higher = more signal.
Assay [10] concerns Sonic hedgehog protein (Shh). As to the kind of experiment: small-molecule binders of Shh protein, primary screen, biochemical, small-molecule microarray, 635/667 nm fluorescence (AID 1151).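 Note: Shh protein binding to compounds spotted on small-molecule microarray slides; score combines spot fluorescence intensity with signal-to-noise across triplicate slides.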 To be noted: small-molecule microarray binding, 635 nm fluorescence; higher = more signal.
Assay [11] is described as follows: E. coli DRC41 culture turbidity changes, primary screen, E. coli filamentation inducer project, strain DRC41, OD650, 48 h (AID 1152).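 Note: E. coli MC1000 strain DRC41 lacking acrAB efflux pump and sulA.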 Conditions: E. coli DRC41 (acrAB sulA), higher = more signal, called active from +8 up or from −8 down.
The nature of assay [12]: small-molecule binders of probe aLefty1, primary screen, biochemical, small-molecule microarray, 635/667 nm fluorescence (AID 1153).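 Note: score merges spot fluorescence with signal-to-noise ratio from the scanned slide images.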 Conditions: higher = more signal.
Assay [13] can be described thus: PSAC antagonists in infected red cells, primary screen, cell-based, P. falciparum Indochina, OD700, 1 h (AID 1154). To be noted: P. falciparum Indochina infected RBC osmotic lysis, higher = more signal, called active from +8 up or from −8 down.
Assay [14] is described as follows: PSAC antagonists in infected red cells, primary screen, cell-based, P. falciparum Indochina, OD700, 2 h (AID 1155).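 Note: lysis reports solute entry through the parasite surface anion channel PSAC; channel blockers reduce lysis of infected cells.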 To be noted: P. falciparum Indochina infected erythrocytes, osmotic lysis OD700; higher = more signal, called active from +8 up or from −8 down.
A short description of assay [15]: osmotic lysis modulators in infected erythrocytes, primary screen, PSAC antagonist project, cell-based, P. falciparum Indochina, OD700, 3 h (AID 1156). Conditions: higher = more signal, called active from +8 up or from −8 down.
The nature of assay [16]: PSAC antagonists in infected red cells, primary screen, cell-based, P. falciparum Indochina, OD700, 18 h (AID 1157). To be noted: P. falciparum Indochina infected erythrocytes, osmotic lysis OD700, 18 h; higher = more signal, called active from +8 up or from −8 down.
A short description of assay [17]: modulators of S6 phosphorylation in cells, primary screen, cell-based, A549, cytoblot, luminescence, serum-stimulated (AID 1158).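 Note: serum-stimulated A549 lung adenocarcinoma cells; signal is phosphorylated S6 detected by cytoblot immunostaining with HRP secondary.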 To be noted: A549 phospho-S6 cytoblot, 5 h, higher = more signal.
For assay [18], the target named is NADPH oxidase 2 (Homo sapiens) (UniProt P04839). The assay is described as follows: NOX2-dependent H2O2 signal modulators, primary screen, NOX inhibitor project, cell-based, HEK293-NOX2, PMA-stimulated, Amplex Red fluorescence (AID 1159). Note: test concentration not given here. Conditions: 45 min, higher = more signal, called active from +8 up or from −8 down.
NADPH oxidase 2 (Homo sapiens), sequence (P04839 whole entry, looked up): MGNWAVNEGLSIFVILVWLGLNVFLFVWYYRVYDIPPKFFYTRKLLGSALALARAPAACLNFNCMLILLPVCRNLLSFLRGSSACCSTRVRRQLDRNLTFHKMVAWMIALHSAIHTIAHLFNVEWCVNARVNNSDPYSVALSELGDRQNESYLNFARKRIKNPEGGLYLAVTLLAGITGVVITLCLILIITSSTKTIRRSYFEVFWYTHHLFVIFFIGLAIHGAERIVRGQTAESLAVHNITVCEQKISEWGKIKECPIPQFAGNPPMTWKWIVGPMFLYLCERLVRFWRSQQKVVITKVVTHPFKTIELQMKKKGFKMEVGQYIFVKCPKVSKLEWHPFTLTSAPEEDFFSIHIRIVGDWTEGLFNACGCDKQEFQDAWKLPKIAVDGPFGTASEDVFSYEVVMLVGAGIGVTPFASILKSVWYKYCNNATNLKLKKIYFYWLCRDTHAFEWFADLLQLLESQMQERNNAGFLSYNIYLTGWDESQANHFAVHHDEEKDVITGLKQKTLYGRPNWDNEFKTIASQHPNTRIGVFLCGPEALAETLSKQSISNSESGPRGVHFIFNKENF
The target in assay [19] is NADPH oxidase 4 (Homo sapiens) (UniProt Q9NPH5). As to the kind of experiment: NOX4-dependent H2O2 signal modulators, primary screen, NOX inhibitor project, cell-based, HEK293-NOX4, tetracycline-induced, Amplex Red fluorescence (AID 1160). To be noted: 45 min, higher = more signal, called active from +8 up or from −8 down.
NADPH oxidase 4 (Homo sapiens), sequence (Q9NPH5 whole entry, looked up): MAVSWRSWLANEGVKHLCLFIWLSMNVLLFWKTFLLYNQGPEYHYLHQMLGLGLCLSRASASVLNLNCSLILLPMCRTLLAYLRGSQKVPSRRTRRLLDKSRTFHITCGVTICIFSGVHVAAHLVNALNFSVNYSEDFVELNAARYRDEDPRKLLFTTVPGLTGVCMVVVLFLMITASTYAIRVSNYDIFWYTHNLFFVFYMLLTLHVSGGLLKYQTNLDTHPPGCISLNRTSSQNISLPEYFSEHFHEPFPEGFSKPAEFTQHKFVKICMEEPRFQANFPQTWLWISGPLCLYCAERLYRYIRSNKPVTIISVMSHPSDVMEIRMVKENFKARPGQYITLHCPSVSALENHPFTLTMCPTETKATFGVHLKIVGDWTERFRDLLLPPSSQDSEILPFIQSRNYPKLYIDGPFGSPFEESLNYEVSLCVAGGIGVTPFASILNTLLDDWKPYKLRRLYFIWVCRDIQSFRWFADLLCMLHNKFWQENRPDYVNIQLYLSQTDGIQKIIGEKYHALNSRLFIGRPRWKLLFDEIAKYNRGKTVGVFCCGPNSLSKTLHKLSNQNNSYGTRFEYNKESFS
The target in assay [20] is NADPH oxidase 5 (Homo sapiens) (UniProt Q96PH1). As to the kind of experiment: NOX5-dependent H2O2 signal modulators, primary screen, NOX inhibitor project, cell-based, HEK293-NOX5, Amplex Red fluorescence (AID 1161). Conditions: HEK293-NOX5, ionomycin, 45 min, higher = more signal.
NADPH oxidase 5 (Homo sapiens), sequence (Q96PH1 whole entry, looked up): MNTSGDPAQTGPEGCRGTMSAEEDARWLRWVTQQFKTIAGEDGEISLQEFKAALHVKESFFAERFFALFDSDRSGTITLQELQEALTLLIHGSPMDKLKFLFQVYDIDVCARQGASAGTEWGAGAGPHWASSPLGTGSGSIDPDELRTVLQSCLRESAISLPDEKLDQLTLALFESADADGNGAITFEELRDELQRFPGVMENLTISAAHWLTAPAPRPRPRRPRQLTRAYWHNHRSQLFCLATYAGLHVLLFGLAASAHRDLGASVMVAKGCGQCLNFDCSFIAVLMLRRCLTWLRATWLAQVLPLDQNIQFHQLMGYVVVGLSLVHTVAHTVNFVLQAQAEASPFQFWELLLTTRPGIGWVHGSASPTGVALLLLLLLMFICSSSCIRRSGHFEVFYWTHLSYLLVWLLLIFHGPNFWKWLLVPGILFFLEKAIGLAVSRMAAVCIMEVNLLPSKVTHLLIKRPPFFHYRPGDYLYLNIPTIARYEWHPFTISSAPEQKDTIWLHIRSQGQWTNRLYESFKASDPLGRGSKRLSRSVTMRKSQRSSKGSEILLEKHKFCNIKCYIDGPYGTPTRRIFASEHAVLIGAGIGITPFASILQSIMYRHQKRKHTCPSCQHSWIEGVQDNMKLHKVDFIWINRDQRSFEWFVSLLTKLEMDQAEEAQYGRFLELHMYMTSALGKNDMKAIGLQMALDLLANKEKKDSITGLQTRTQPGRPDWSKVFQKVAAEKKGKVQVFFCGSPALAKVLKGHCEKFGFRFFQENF

Here are results for four compounds from PubChem BioAssay.

Active and inactive are the calls of the source. Unless noted, the rule behind the calls is not given here.

On to `COC(=O)[C@]1(CCC(=O)OC(C)(C)C)N=C(c2ccc(OCCCO)cc2)O[C@@H]1c1ccccc1N=[N+]=[N-]`, for which the composite z-score in [1] was 0.827; in assay [6], -0.0444; in assay [7], -0.0658; in [8], 0.154; in assay [9], 0.0612; in assay [10], 0.886. Moreover, the composite z-score in assay [12] was 0.0591. For the same compound, the z-score in assay [2] was -2.64 (inactive); in assay [3] it was -0.192 (inactive); in [4], 0.834 (inactive); in assay [5], 0.154 (inactive); in [11], -0.725 (inactive); in [13], 30.9 (active). The z-score in [14] was 25.9 (active); in assay [15] it was 1.64 (inactive); in assay [16] it was 5.32 (inactive); in assay [17], -0.328; in [18] it was -1.41 (inactive); in assay [19], -0.601 (inactive). Moreover, the z-score in assay [20] is -2.4.
For the compound `CCCNC(=O)[C@@]1(Sc2ccc(C)cc2)CC(=O)N(Cc2ccccc2Cl)[C@@H]1c1ccc(CO)cc1I`, the composite z-score in assay [1] was -0.618; in [6], -0.255; in [7] it was 0.216; in assay [8] it was -1.61; in [9], -1.42; in assay [10], -0.537. In [12], this compound had a composite z-score of 1.08. Besides, the z-score is -1.23 (inactive) in assay [2]; 0.0611 (inactive) in [3]; 0.479 (inactive) in assay [4]; 1.44 (inactive) in assay [5]; 0.244 (inactive) in [11]; 5.36 (inactive) in [13]. Also, the z-score in assay [14] was 0.773 (inactive); in assay [15] it was 0.206 (inactive); in assay [16] it was 0.303 (inactive); in assay [17] it was 0.009; in assay [18] it was 1.24 (inactive); in assay [19] it was -1.41 (inactive). Also, the z-score in [20] was determined as 1.87.
As to `CN1C(=O)[C@@H]2[C@@H](CC(COc3ccccc3)=C3[C@@H](CCc4ccccc4)OB(O)C[C@@H]32)C1=O`, the composite z-score is 0.0305 in assay [1]; -0.156 in assay [6]; -0.128 in assay [7]; 0.179 in [8]; 0.0191 in assay [9]; 0.394 in [10]. The same compound had a composite z-score in [12] of -0.191. Also, the z-score in assay [2] was -0.706 (inactive); in assay [3] it was 0.32 (inactive); in assay [4], 1.76 (inactive); in [5] it was 0.89 (inactive); in assay [11] it was -0.759 (inactive); in [13], 4.5 (inactive). Besides, the z-score is 0.626 (inactive) in assay [14]; -0.488 (inactive) in assay [15]; 0.133 (inactive) in assay [16]; -0.202 in [17]; 0.693 (inactive) in assay [18]; 0.41 (inactive) in assay [19]. For the same compound, in assay [20], the z-score turned out to be 0.82.
For the compound `O=C1c2ccccc2[C@@]2(Cc3ccccc3N(Cc3ccccc3)C2=O)[C@H](c2ccc(CO)cc2)N1Cc1ccccc1Cl`, the composite z-score was -0.131 in assay [1]; -0.463 in assay [6]; -0.13 in assay [7]; -1.29 in assay [8]; 0.454 in [9]; -0.971 in [10]. The same compound came in with a composite z-score in [12] of -0.0479. For the same compound, the z-score was -1.35 (inactive) in [2]; -1.09 (inactive) in assay [3]; -0.322 (inactive) in assay [4]; 0.164 (inactive) in assay [5]; -0.29 (inactive) in assay [11]; 0.705 (inactive) in assay [13]. Further, the z-score in [14] is 0.387 (inactive); in assay [15] it was -0.113 (inactive); in [16] it was 0.18 (inactive); in assay [17], 0.272; in assay [18], -0.534 (inactive); in [19], -0.644 (inactive). This compound also returned a z-score in assay [20] of -1.11.
